The text below walks through data of PubChem BioAssay (Tox21).

Records with an inconclusive call do not appear. A number with no mark means an inactive call. The source made the active and inactive calls. Unless noted, calls come from the whole dose curve; as a rule, active = well fitted curve in the direction sought with a large enough effect in the repeat runs; inconclusive = weak or mixed curves; inactive = no such curve, though single readings can be large; an effect the other way counts as inactive or inconclusive.

Assay [1] in a line: qHTS assay to identify small molecule antagonists of the retinoid-related orphan receptor gamma (ROR-gamma) signaling pathway - cell viability counter screen (AID 1159520). Note: % is set by controls: 0 for no effect and ±100 for the full control effect; nearly all actives have a fitted effect of over 50% in size. An outline of the steps:
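Cytotoxicity was read from cellular ATP (CellTiter-Glo luminescence) after 16 hr at 37 C with 1 uM doxycycline induction. The inducer was added 2 hr after compound transfer to Tet-on ROR gamma CHO cells.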
In general terms: Quantitative high-throughput screening tests each substance at several concentrations.

The target in assay [2] is Nuclear receptor ROR-gamma (Homo sapiens) (UniProt P51449). In words: qHTS assay to identify small molecule antagonists of the retinoid-related orphan receptor gamma (ROR-gamma) signaling pathway (AID 1159521;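 note: CHO cells with doxycycline inducible ROR-gamma driving an RORE luciferase reporter; top concentration of the series differs between compounds; % is set by controls: 0 for no effect and ±100 for the full control effect; nearly all actives have a fitted effect of over 50% in size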). An outline of the steps: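 Tet-on ROR-gamma CHO cells with ROR response element-luciferase reporter; compounds added 2 hr before 1 uM doxycycline induction, then 16 hr at 37 C. Antagonism scored as decreased ONE-Glo luminescence.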

A short description of assay [3]: qHTS assay to identify small molecule agonists of the AP-1 signaling pathway - cell viability counter screen (AID 1159525; calls by dose curve; note: nearly all actives have a fitted effect of over 55% in size). In a few lines: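 Luminescent ATP readout (Cell Titer Glo, 30 min RT), normalised to DMSO and tetra n-octyl ammonium bromide controls. Cells were ME-180 AP-1-bla in 0.5% dialyzed FBS Opti-MEM, with a 5 h, 37 °C compound exposure.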
Assay [4] in a line: qHTS assay to identify small molecule agonists of the AP-1 signaling pathway (AID 1159526; calls by dose curve; note: % is set by controls: 0 for no effect and ±100 for the full control effect).
The target of assay [5] is Retinoic acid receptor RXR-alpha (Homo sapiens) (UniProt P19793). Briefly: qHTS assay to identify small molecule agonists of the RXR signaling pathway (AID 1159527; calls by dose curve; note: % is set by controls: 0 for no effect and ±100 for the full control effect; nearly all actives have a fitted effect of over 35% in size). In a few lines:
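GeneBLAzer RXR-alpha-UAS-bla HEK 293T cells in 2% charcoal-stripped FBS medium were exposed to compounds for 16 hr at 37 C in agonist mode. Beta-lactamase reporter read as 460/530 nm FRET ratio after 2 hr substrate loading.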

Assay [6] can be described thus: qHTS assay to identify small molecule agonists of the RXR signaling pathway - cell viability counter screen (AID 1159529). Note: series mostly up to about 77 µM; % is set by controls: 0 for no effect and ±100 for the full control effect; nearly all actives have a fitted effect of over 50% in size. An outline of the steps:
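RXR-alpha-UAS-bla HEK 293T cells in medium with 2% charcoal-stripped FBS were pre-incubated 5 hr, then compound-treated 16 hr at 37 C. Viability was read by CellTiter-Glo luminescence in the same wells as the beta-lactamase assay, with tetraoctyl ammonium bromide as positive control.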

Assay [7] in a line: qHTS assay to identify small molecule antagonists of the retinoid acid receptor (RAR) signaling pathway - cell viability counter screen (AID 1159551). Note: % is set by controls: 0 for no effect and ±100 for the full control effect; nearly all actives have a fitted effect of over 35% in size. An outline of the steps:
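Luminescent ATP quantitation (CellTiter-Glo) gave cell viability in C3RL4 cells exposed to test chemicals for 6 h at 37 C alongside 1 uM final retinol.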

Assay [8] is described as follows: qHTS assay to identify small molecule antagonists of the retinoic acid receptor (RAR) signaling pathway (AID 1159552; note: % is set by controls: 0 for no effect and ±100 for the full control effect; nearly all actives have a fitted effect of over 50% in size). An outline of the steps:
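Retinol signaling pathway inhibitors screened in C3RL4 RARE-luciferase reporter cells seeded overnight at 37 C, then compounds added with 1 uM (final) retinol as pathway substrate. After 6 hr at 37 C, luciferase luminescence read after 30 min at room temperature.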

Assay [9] is described as follows: qHTS assay to identify small molecule antagonists of the estrogen related receptor (ERR) signaling pathway from Tox21 library - cell viability counter screen (AID 1224834). Note: % is set by controls: 0 for no effect and ±100 for the full control effect; nearly all actives have a fitted effect of over 30% in size. An outline of the steps: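 Fluorescence from CellTiter-Fluor gives the viability read-out, taken 30 min after reagent addition. Before that, ERR cells seeded 6 h earlier were incubated with compounds for 17.5 h at 37 C.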

Assay [10] can be described thus: qHTS assay to identify small molecule agonists of the vitamin D receptor (VDR) signaling pathway - cell viability counter screen (AID 743224). An outline of the steps:
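Luminescence from CellTiter-Glo, read after 30 min at room temperature, reports viability of VDR-bla cells treated with compounds for 16 h at 37C in the wells used for the beta-lactamase FRET read.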

The nature of assay [11]: qHTS assay to identify small molecule antagonists of the vitamin D receptor (VDR) signaling pathway - cell viability counter screen (AID 743225). An outline of the steps:
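VDR-UAS-bla HEK 293T cells were plated and incubated 4 h at 37C, then dosed with compound plus 3 nM (final) 1-alpha,25-dihydroxyvitamin D3 for 16 h. After the 2 h beta-lactamase read, viability in the same wells was read as CellTiter-Glo luminescence after 30 min at room temperature.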

Chain of Retinoic acid receptor RXR-alpha (Homo sapiens) (P19793 whole entry, looked up): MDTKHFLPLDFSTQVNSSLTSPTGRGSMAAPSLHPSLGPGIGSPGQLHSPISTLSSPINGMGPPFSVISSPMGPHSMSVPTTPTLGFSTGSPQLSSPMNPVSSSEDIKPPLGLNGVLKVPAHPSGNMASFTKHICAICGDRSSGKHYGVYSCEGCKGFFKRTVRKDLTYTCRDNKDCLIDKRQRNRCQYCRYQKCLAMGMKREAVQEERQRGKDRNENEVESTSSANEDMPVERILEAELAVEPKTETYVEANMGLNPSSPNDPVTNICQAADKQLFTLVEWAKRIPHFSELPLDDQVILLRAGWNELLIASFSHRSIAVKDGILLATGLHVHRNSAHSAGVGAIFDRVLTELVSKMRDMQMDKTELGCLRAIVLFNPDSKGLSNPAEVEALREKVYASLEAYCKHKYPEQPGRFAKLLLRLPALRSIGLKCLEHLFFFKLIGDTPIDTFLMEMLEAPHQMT

In the case of `C=CC(=O)OCCN(CC)CC`, the Potency entry in assay [1], in assay [2], in [3], in assay [4], in assay [5] and in assay [6] was “inactive” throughout. Further, the Potency entry in assay [7], in [8] and in assay [9] was “inactive” throughout.
In the case of `CCCC(C)CCC(C)=O` (stereo not drawn), the Potency result in [1], in assay [2], in [3], in assay [4], in assay [5] and in assay [6] was “inactive” each time. Moreover, the Potency entry in assay [7], in assay [8] and in [9] was “inactive” in each case.
In the case of `OCCCCl`, the Potency entry in assay [1], in assay [2], in assay [3], in [4], in assay [5] and in assay [6] was “inactive” in each case. Besides, the Potency entry in [7], in [8] and in assay [9] was “inactive” in each case.
For the compound `CC1CCCCC1`, the Potency result in assay [1], in assay [2], in assay [3], in assay [4], in assay [5] and in [6] was “inactive” throughout. The Potency result in assay [7], in assay [8] and in [9] was “inactive” each time.
For `O=C1OC(=O)c2ccc3c4c(ccc1c24)C(=O)OC3=O`, the Potency result in [1], in assay [2], in assay [3], in assay [4], in [5] and in [6] was “inactive” each time. For the same compound, the Potency result in [7], in assay [8] and in assay [9] was “inactive” throughout.
Turning to `OCCC(O)CO` (stereo not drawn), the Potency entry in assay [1], in assay [2], in assay [3], in [4], in assay [5] and in assay [6] was “inactive” throughout. Further, the Potency result in [7], in [8] and in [9] was “inactive” in each case.
Turning to `CN(C)CCN1CCOCC1`, the Potency entry in assay [1], in assay [2], in [3], in [4], in assay [5] and in assay [6] was “inactive” throughout. Further, the Potency entry in [7], in [8] and in assay [9] was “inactive” each time.
`CC1(C)C(=O)N(CO)C(=O)N1CO`: the Potency result in assay [1], in [2], in [3], in [4], in assay [5] and in assay [6] was “inactive” throughout. Besides, the Potency result in assay [7], in assay [8] and in assay [9] was “inactive” throughout.
Consider `Clc1cc(Cl)c(-c2c(Cl)c(Cl)cc(Cl)c2Cl)cc1Cl`, for which the Potency entry in [1], in assay [2], in assay [3], in assay [4], in assay [5] and in assay [6] was “inactive” in each case. The Potency entry in [7], in [8] and in [9] was “inactive” each time.
Regarding `CCOC(=O)CC(C)O` (stereo not drawn), the Potency result in assay [1], in [2], in assay [3], in assay [4], in [5] and in [6] was “inactive” in each case. Besides, the Potency entry in assay [7], in assay [8] and in assay [9] was “inactive” in each case.
As to `CCCCCCS`, the Potency result in assay [1], in [2], in assay [3], in [4], in assay [5] and in [6] was “inactive” throughout. The Potency result in assay [7], in [8] and in [9] was “inactive” throughout.
`CCCCOC(=O)C(C)CC` (stereo not drawn): the Potency in [10] was 24.5 µM (active). Moreover, the Potency result in assay [11], in assay [1], in assay [2], in [3], in assay [4] and in [5] was “inactive” in each case. Besides, the Potency entry in assay [6], in assay [7], in assay [8] and in [9] was “inactive” throughout.
As to `CCC(=O)CC(C)CC` (stereo not drawn), the activity, negative = cytotoxicity in assay [1] is 6.35% [at 0.349 µM]. The activity change, negative = inhibition in [2] was 0.102% [at 0.35 µM]. Also, the figures for the viability change, negative = cytotoxic in assay [3] and in assay [9] were 5.42% [at 0.29 µM] and 2.01% [at 0.349 µM], respectively. The activation was -5.51% [at 0.29 µM] in assay [4] and 2.44% [at 0.29 µM] in assay [5]. Further, the activity change, negative = cytotoxicity in [6] was -1.51% [at 0.29 µM]; in [7], 0.29% [at 0.349 µM]. The activity, negative = inhibition in assay [8] was -2.26% [at 0.349 µM].
As for `CC(C)(C)c1cc(CCC(=O)NCCCCCCNC(=O)CCc2cc(C(C)(C)C)c(O)c(C(C)(C)C)c2)cc(C(C)(C)C)c1O`, the Potency result in assay [1], in assay [2], in [3], in assay [4], in assay [5] and in assay [6] was “inactive” each time. The Potency entry in assay [7], in assay [8] and in [9] was “inactive” in each case.
As for `CCC1CCCCC1`, the Potency result in assay [1], in [2], in [3], in assay [4], in assay [5] and in [6] was “inactive” in each case. For the same compound, the Potency entry in assay [7], in [8] and in [9] was “inactive” throughout.
On to `CCCCCCCCC(C)=O`, for which the Potency result in assay [1], in assay [2], in assay [3], in assay [4], in assay [5] and in assay [6] was “inactive” each time. In addition, the Potency entry in assay [7], in assay [8] and in assay [9] was “inactive” in each case.
Consider `CCOC(/C=C(\C)CCC=C(C)C)OCC`, for which the Potency entry in [1], in [2], in assay [3], in assay [4], in [5] and in [6] was “inactive” each time. Besides, the Potency entry in assay [7], in [8] and in [9] was “inactive” throughout.
On to `OCCCc1cccnc1`, for which the Potency entry in assay [1], in [2], in assay [3], in [4], in assay [5] and in assay [6] was “inactive” each time. Further, the Potency result in [7], in [8] and in [9] was “inactive” each time.
For `CC[N+](CC)(CC)Cc1ccccc1`, the Potency result in assay [1], in [2], in assay [3], in [4], in assay [5] and in assay [6] was “inactive” throughout. In addition, the Potency entry in assay [7], in [8] and in [9] was “inactive” throughout.
With `c1cc[nH]c1`, the Potency result in assay [1], in assay [2], in assay [3], in assay [4], in assay [5] and in assay [6] was “inactive” throughout. Further, the Potency result in [7], in assay [8] and in assay [9] was “inactive” throughout.
In the case of `CCCC(=O)OCC(COC(=O)CCC)OC(=O)CCC`, the Potency result in assay [1], in assay [2], in [3], in assay [4], in assay [5] and in assay [6] was “inactive” throughout. The Potency entry in [7], in assay [8] and in [9] was “inactive” each time.
Turning to `O=CC1CC1`, the Potency entry in [1], in assay [2], in assay [3], in assay [4], in [5] and in [6] was “inactive” in each case. In addition, the Potency result in [7], in assay [8] and in assay [9] was “inactive” in each case.
`Brc1ccccn1`: the Potency entry in assay [1], in assay [2], in assay [3], in assay [4], in [5] and in assay [6] was “inactive” in each case. Also, the Potency entry in [7], in assay [8] and in assay [9] was “inactive” throughout.
As for `CCCCCCCCCCc1ccccc1`, the Potency entry in [1], in assay [2], in [3], in assay [4], in assay [5] and in assay [6] was “inactive” each time. Further, the Potency entry in assay [7], in [8] and in [9] was “inactive” each time.
